Laboratory results: PubChem BioAssay (NCATS)
Inconclusive results are not listed. Active and inactive are the calls of the source. Calls come from the whole dose curve; as a rule, active = well fitted curve in the direction sought with a large enough effect; inconclusive = small, poorly fitted or top-dose-only effect, or another doubt; inactive = no such curve, though single readings can be large; an effect the other way counts as inactive or inconclusive.

Assays:
[1] = Quantitative High-Throughput drug screen in 47 multiple myeloma cell lines against the NCATS MIPE library collection: KMS26_JCRB cell viability assay (AID 1918975); note: nearly all actives have a fitted effect of over 45% in size
Method in brief: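 Viability readout: CellTiter-Glo luminescence following 5 min room-temperature incubation with reagent. Prior exposure: 48 h, 37C, humidified 5% CO2, 500 cells per well.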

[2] = Quantitative High-Throughput drug screen in 47 multiple myeloma cell lines against the NCATS MIPE library collection: MMM1_PLB cell viability assay (AID 1918976); note: nearly all actives have a fitted effect of over 35% in size
Method in brief: (§1)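 ATP-based luminescence (CellTiter-Glo, 5 min RT incubation) quantified surviving cells following two days' treatment with MIPE 4.0 agents at 37 °C, 5% CO2.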

[3] = Quantitative High-Throughput drug screen in 47 multiple myeloma cell lines against the NCATS MIPE library collection: MOLP8_DSMZ cell viability assay (AID 1918977); note: nearly all actives have a fitted effect of over 45% in size
Method in brief: as §1

[4] = Quantitative High-Throughput drug screen in 47 multiple myeloma cell lines against the NCATS MIPE library collection: NCIH929_DSMZ cell viability assay (AID 1918978); note: nearly all actives have a fitted effect of over 35% in size
Method in brief: as §1

[5] = Quantitative High-Throughput drug screen in 47 multiple myeloma cell lines against the NCATS MIPE library collection: OCIMY1_PLB cell viability assay (AID 1918979); note: nearly all actives have a fitted effect of over 35% in size;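 for viability: series mostly up to about 46 µM; 100% = DMSO-only wells and 0% = cell-free media-only wells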
Method in brief: as §1

[6] = Quantitative High-Throughput drug screen in 47 multiple myeloma cell lines against the NCATS MIPE library collection: MM1R_ATCC cell viability assay (AID 1918981); note: nearly all actives have a fitted effect of over 35% in size
Method in brief: as §1

[7] = Quantitative High-Throughput drug screen in 47 multiple myeloma cell lines against the NCATS MIPE library collection: LP1_DSMZ cell viability assay (AID 1918982); note: nearly all actives have a fitted effect of over 35% in size
Method in brief: as §1

[8] = Quantitative High-Throughput drug screen in 47 multiple myeloma cell lines against the NCATS MIPE library collection: KMS28PE_JCRB cell viability assay (AID 1918983); note: nearly all actives have a fitted effect of over 35% in size
Method in brief: as §1

[9] = Quantitative High-Throughput drug screen in 47 multiple myeloma cell lines against the NCATS MIPE library collection: KMS34_JCRB cell viability assay (AID 1918985); note: nearly all actives have a fitted effect of over 40% in size
Method in brief: as §1

[10] = Quantitative High-Throughput drug screen in 47 multiple myeloma cell lines against the NCATS MIPE library collection: OPM1_PLB cell viability assay (AID 1918989); note: nearly all actives have a fitted effect of over 40% in size
Method in brief: as §1

[11] = Quantitative High-Throughput drug screen in 47 multiple myeloma cell lines against the NCATS MIPE library collection: SKMM1_PLB cell viability assay (AID 1919863); details: SKMM1 myeloma viability, CellTiter-Glo ATP, 48 h; viability: hits give low values; note: nearly all actives have a fitted effect of over 35% in size; for viability: series mostly up to about 46 µM
Method in brief: as §1

[12] = Quantitative High-Throughput drug screen in 47 multiple myeloma cell lines against the NCATS MIPE library collection: XG6_PLB cell viability assay (AID 1919865); note: nearly all actives have a fitted effect of over 40% in size
Method in brief: as §1

[13] = Quantitative High-Throughput drug screen in 47 multiple myeloma cell lines against the NCATS MIPE library collection: XG1_PLB cell viability assay (AID 1919866); note: nearly all actives have a fitted effect of over 35% in size
Method in brief: as §1

[14] = Quantitative High-Throughput drug screen in 47 multiple myeloma cell lines against the NCATS MIPE library collection: VP6_DJ cell viability assay (AID 1919867); note: nearly all actives have a fitted effect of over 40% in size
Method in brief: as §1

[15] = Quantitative High-Throughput drug screen in 47 multiple myeloma cell lines against the NCATS MIPE library collection: UTMC2_PLB cell viability assay (AID 1919868); note: nearly all actives have a fitted effect of over 55% in size
Method in brief: as §1

[16] = Quantitative High-Throughput drug screen in 47 multiple myeloma cell lines against the NCATS MIPE library collection: MM1S_ATCC cell viability assay (AID 1918980); note: nearly all actives have a fitted effect of over 45% in size
Method in brief: as §1

[17] = Quantitative High-Throughput drug screen in 47 multiple myeloma cell lines against the NCATS MIPE library collection: OCIMY7_PLB cell viability assay (AID 1918987); note: nearly all actives have a fitted effect of over 65% in size
Method in brief: as §1

[18] = Quantitative High-Throughput drug screen in 47 multiple myeloma cell lines against the NCATS MIPE library collection: L363_DSMZ cell viability assay (AID 1918984); note: nearly all actives have a fitted effect of over 40% in size
Method in brief: as §1

[19] = Quantitative High-Throughput drug screen in 47 multiple myeloma cell lines against the NCATS MIPE library collection: U266_ATCC cell viability assay (AID 1919864); note: nearly all actives have a fitted effect of over 35% in size
Method in brief: as §1
Potency is the fitted concentration of half-maximal effect.

O=C(Nc1ccc([N+](=O)[O-])cc1Cl)c1cc(Cl)ccc1O
active: Potency [1] 1.87 µM | Potency [2] 0.743 µM | Potency [3] 1.66 µM | Potency [4] 1.05 µM | Potency [5] 2.96 µM | Potency [6] 1.66 µM | Potency [7] 0.743 µM | Potency [8] 2.09 µM | Potency [9] 1.66 µM | Potency [10] 0.833 µM | Potency [11] 1.48 µM | Potency [12] 1.32 µM | Potency [13] 0.935 µM | Potency [14] 0.743 µM | Potency [15] 1.05 µM

CN(C)C(=O)C(CCN1CCC(O)(c2ccc(Cl)cc2)CC1)(c1ccccc1)c1ccccc1
active: Potency [1] 16.6 µM | Potency [2] 16.6 µM | Potency [4] 23.5 µM | Potency [16] 20.9 µM | Potency [6] 20.9 µM | Potency [8] 14.8 µM | Potency [17] 20.9 µM | Potency [10] 23.5 µM | Potency [11] 23.5 µM | Potency [12] 20.9 µM | Potency [13] 18.7 µM | Potency [14] 20.9 µM | Potency [15] 18.7 µM

Cn1cnc2c1c(=O)[nH]c(=O)n2C
active: Potency [1] 20.9 µM | Potency [2] 10.5 µM | Potency [3] 16.6 µM | Potency [4] 16.6 µM | Potency [5] 23.5 µM | Potency [6] 18.7 µM | Potency [7] 16.6 µM | Potency [8] 18.7 µM | Potency [18] 7.43 µM | Potency [9] 16.6 µM | Potency [17] 5.9 µM | Potency [10] 10.5 µM | Potency [11] 20.9 µM | Potency [19] 23.5 µM | Potency [12] 16.6 µM | Potency [13] 14.8 µM | Potency [15] 14.8 µM

CS(=O)(=O)Nc1ccc([N+](=O)[O-])cc1Oc1ccccc1
active: Potency [1] 18.7 µM | Potency [2] 11.8 µM | Potency [16] 16.6 µM | Potency [6] 20.9 µM | Potency [8] 0.187 µM
inactive: Potency [4] | Potency [5] | Potency [12] | Potency [13] | Potency [14]

CC1(C)O[C@H]2CC(=O)OC[C@]23[C@H]2CC[C@@]4(C)[C@H](c5ccoc5)OC(=O)[C@H]5O[C@]54[C@]2(C)C(=O)C[C@@H]13
inactive: Potency [1] | Potency [3] | Potency [4] | Potency [5] | Potency [16] | Potency [6] | Potency [7] | Potency [8] | Potency [9] | Potency [12] | Potency [13]

CS(=O)(=O)CCNCc1ccc(-c2ccc3ncnc(Nc4ccc(OCc5cccc(F)c5)c(Cl)c4)c3c2)o1
active: Potency [1] 16.6 µM | Potency [2] 18.7 µM | Potency [3] 26.4 µM | Potency [4] 0.264 µM | Potency [16] 0.166 µM | Potency [6] 18.7 µM | Potency [7] 18.7 µM | Potency [8] 26.4 µM | Potency [9] 29.6 µM | Potency [17] 0.0833 µM | Potency [10] 6.62 µM | Potency [11] 23.5 µM | Potency [12] 0.001 µM | Potency [13] 0.0187 µM | Potency [14] 1.66 µM | Potency [15] 1.18 µM

CN(C)C(=N)N=C(N)N
active: Potency [8] 0.833 µM
inactive: Potency [1] | Potency [4] | Potency [5] | Potency [16] | Potency [6] | Potency [17] | Potency [10] | viability [11] 138% | Potency [14]
